GRK2 aptamer HTS: compounds blocking aptamer binding on GRK2 – biochemical, human GRK2, bead flow cytometry, HTS, primary screen | FAM-aptamer displacement from GRK2 | inhibition of aptamer binding, % at 10 µM | actives 0.59% (n = 330,000) | AID 488847, 2010;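 active = inhibition of aptamer binding above 40%, roughly 3 SD of noise, on plates passing a quality check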;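 note: median bead fluorescence of bound FAM aptamer so fluorescent compounds give negative values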
DSG3 Ab inh: inhibitors of pemphigus antibody binding to DSG3, primary screen, biochemical, bead-based, flow cytometry, scFv-GFP | Desmoglein-3 (Homo sapiens), P32926 | DSG3-coupled beads, scFv-anti-DSG3-GFP binding; hits give low values | binding (percent of control), % at 10 µM | actives 0.48% (n = 310,000) | AID 588358, 2011;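 active = binding more than 3 SD below its plate's average and above zero; inconclusive = below that plate limit but binding exactly zero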;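 note: hits lower antibody fragment binding to DSG3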
PKD1 kinase inh: inhibitors of human PKD1 kinase, biochemical, fluorescence polarization; PKD1 kinase fluorescence polarization assay; AID 797, 2007; Serine/threonine-protein kinase D1 (Homo sapiens), Q15139; actives 0.056% (n = 200,000); inhibition, % (no concentration beside the values)
Target sequence (Q15139 whole entry, looked up): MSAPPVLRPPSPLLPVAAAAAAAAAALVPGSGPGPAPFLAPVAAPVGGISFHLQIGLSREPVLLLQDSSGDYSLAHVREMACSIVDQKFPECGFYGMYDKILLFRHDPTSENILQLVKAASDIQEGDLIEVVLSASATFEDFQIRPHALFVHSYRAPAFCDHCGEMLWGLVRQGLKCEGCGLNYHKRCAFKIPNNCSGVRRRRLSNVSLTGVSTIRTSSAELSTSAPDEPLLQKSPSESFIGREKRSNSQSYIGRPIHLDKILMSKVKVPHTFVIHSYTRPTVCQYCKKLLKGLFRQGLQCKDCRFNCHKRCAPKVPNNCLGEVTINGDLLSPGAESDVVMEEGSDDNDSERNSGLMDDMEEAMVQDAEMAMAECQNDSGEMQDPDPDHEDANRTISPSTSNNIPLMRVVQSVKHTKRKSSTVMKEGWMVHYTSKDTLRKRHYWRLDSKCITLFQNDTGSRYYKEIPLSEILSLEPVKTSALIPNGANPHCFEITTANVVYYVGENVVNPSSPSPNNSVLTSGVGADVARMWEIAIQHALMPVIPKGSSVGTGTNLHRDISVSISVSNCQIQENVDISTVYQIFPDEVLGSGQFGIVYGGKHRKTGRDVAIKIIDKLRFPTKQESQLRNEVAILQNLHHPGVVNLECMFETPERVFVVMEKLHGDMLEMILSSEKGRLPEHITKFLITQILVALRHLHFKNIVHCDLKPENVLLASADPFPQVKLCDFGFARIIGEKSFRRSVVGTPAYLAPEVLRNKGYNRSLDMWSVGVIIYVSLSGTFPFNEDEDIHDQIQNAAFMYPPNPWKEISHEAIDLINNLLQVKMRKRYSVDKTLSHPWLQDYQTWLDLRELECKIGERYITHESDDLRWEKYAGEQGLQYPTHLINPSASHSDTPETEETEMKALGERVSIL
HDAC3 inh: HDAC3 deacetylase inhibitors, primary screen, biochemical, fluorescence, cell-free homogeneous. Histone deacetylase 3 (Homo sapiens), O15379. recombinant HDAC3, fluorogenic peptide/trypsin coupled. inhibition, % at 8.3 µM. actives 0.15% (n = 320,000); in the data active = inhibition above about 26%, passing the limit was not always enough; inconclusive = no clear call, values can overlap the other calls
VLA-4 inh: inhibition in human VLA-4 binding assay, primary screen, VLA-4 allosteric modulator project, MLPCN library, flow cytometry, VLA-4 expressing cells | ligand binding flow cytometry | inhibition, % (about 7 µM as worked out from the volumes in the protocol) | actives 0.2% (n = 330,000) | AID 2557, 2010
LANA-H2B inh: blockers of LANA interaction with H2A/H2B – biochemical, FP readout, HTS, primary screen. inhibition, % (concentration not given with the values). cell-free LANA-H2A/H2B peptide, fluorescence polarization. actives 0.6% (n = 320,000). Protein LANA1 (Human herpesvirus 8 type P (isolate GK18)), Q9QR71; in the data active = inhibition mostly above about 10%, no sharp cut-off; inactive = mostly below about 6.7%
VLA-4 allo CP: retest of VLA-4 allosteric modulators, confirmation, cell-based, cherry-picked plates, U937, HUTS-21 LIBS antibody. shares compounds with VLA-4 inh. U937 cells, HUTS-21 LIBS mAb binding, flow cytometry; LDV ligand present at threefold Kd. inhibition, % at 6.7 µM. actives 2% (n = 1,300); in the data active = inhibition above about 40%;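 note: 0% = ligand without compound and 100% = no ligand background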
Starred values were filed as active, the others as inactive; u = inconclusive; x = no result shown; + = active, no number; ! = not active in a repeat. Compounds with a hit are over-represented: about 1.8% of the library has one in this group of screens. Cut-off read from the data, not from the text of the source, unless noted: active = inhibition above about 50%; inactive = the rest.

SMILES | GRK2 aptamer HTS | DSG3 Ab inh | PKD1 kinase inh | HDAC3 inh | VLA-4 inh | LANA-H2B inh | others
O=c1[nH]c(=S)[nH]c(O)c1/C=C1/C=c2ccccc2=N1 | 2 | 83* | x | 11 | 19 | 6
CCC1(Cc2ccccc2)C(=O)NC(=S)N(C)C1=O (stereo not drawn) | x | 109 | x | x | x | x
C[CH2][Hg][S]c1ccccc1C(=O)O | 0 | 92 | x | 56* | 35 | 1
Clc1ccc(CNCCc2ccc3c(c2)OCO3)cc1 | 1 | 98 | x | 3 | 3 | -2
O=C1NC(=S)NC(=O)C1=Cc1cccn1-c1ccc(O)cc1 | x | 66* | 1 | x | x | x
CN1C2CCC1C(C(=O)O)C(OC(=O)c1ccccc1)C2 (stereo not drawn) | 0 | 104 | x | x | 35 | x | VLA-4 allo CP=3
CC12CCC3c4ccc(OC(=O)N(CCCl)CCCl)cc4CCC3C1CCC2O (stereo not drawn) | x | 91 | x | x | x | x
CC(C)CC(C)N (stereo not drawn) | 0 | 102 | x | -10 | 11 | 45*
Cc1ccc(NP(=O)(Oc2ccccc2F)Oc2ccccc2F)cc1C | 4 | 96 | -6 | 30* | 0 | x
FC(F)(F)c1ccc(CNCCc2ccc3c(c2)OCO3)cc1 | 0 | 83* | x | 3 | 3 | -2
c1ccc2c(c1)Nc1ccccc1S2 | 0 | 94 | -5 | -1 | 55* | 11 | VLA-4 allo CP=13
C[C@@H]1CN([C@@H](C)CO)C(=O)CCCn2nncc2CO[C@@H]1CN(C)C(=O)Oc1cccc2ccccc12 | x | 95 | x | x | x | x
CN1C(=O)NC(=O)C2(CCCC2)C1=O | x | 93 | x | x | x | x
CCOc1ccccc1-n1c(O)c(C=Nc2ccc(N(CC)CC)cc2)c(=O)[nH]c1=O | 1 | 119 | -6 | 3 | 2 | 0
NC(Cc1cc(O)c(O)cc1O)C(=O)O (stereo not drawn) | 71* | x | x | -1 | 8 | 17
O=C1NC(=S)NC(=O)C1=Cc1ccc2c(c1)CCN2CCCCl | 7 | 58* | x | 6 | 6 | -2
Nc1cc(Cl)cc(C(=O)O)c1Cl | 0 | 105 | x | -10 | 6 | 38*
COc1cccc(CC(=O)N2CCN(Cc3cccc(Cl)c3)CC2)c1 | 0 | -53* | x | -2 | 3 | 1
CC(=O)Nc1cc(C(=O)N2CCC3(CC2)OCCO3)ccc1Sc1ccc(F)cc1 | 0 | 107 | -5 | -5 | 6 | 29*
COC(=O)C1C2CC[C@@H](CC1OC(=O)c1ccccc1)N2 (stereo partly drawn) | 1 | 101 | x | x | 8 | x | VLA-4 allo CP=-1
CCOC(=O)NC1CCc2cc(OC)c(OC)c(OC)c2-c2ccc(OC)c(=O)cc21 (stereo not drawn) | x | 86 | x | x | x | x
COc1ccccc1Cn1c(SCC(=O)C(C)(C)C)nc2cc(C(=O)N3CCC4(CC3)OCCO4)ccc2c1=O | 1 | x | -5 | 2 | -4 | 12*
Cn1cc(C=C(C#N)C#N)c2ccccc21 | 3 | 102 | -7 | 1 | 3 | +
CC1C(=O)OC2CCN3CC4OC4(COC(=O)C(C)(O)C1(C)O)C23 (stereo not drawn) | x | 87 | x | x | x | x
C=CC1CN2CCC1CC2[C@@H](OC(=O)c1ccc(OC)cc1)c1ccnc2ccccc12 (stereo partly drawn) | 1 | 99 | -10 | 2 | 9 | 32*
SMILES | GRK2 aptamer HTS | DSG3 Ab inh | PKD1 kinase inh | HDAC3 inh | VLA-4 inh | LANA-H2B inh | others
CC(C)COC(=O)c1ccccc1C(=O)OCC(C)C | 1 | 102 | x | 0 | 33 | 0
CCOC(=O)C1C(OC(=O)c2ccccc2)CC2CCC1N2C (stereo not drawn) | x | 104 | x | x | x | x
COc1cc(C=NNC(=S)Nc2ccc(S(=O)(=O)N3CCCCC3)cc2)cc(OC)c1OC | x | 100 | x | x | x | x
COC(=O)C1=C(c2ccc(Cl)c(C(F)(F)F)c2)C[C@@H]2CC[C@H]1N2C(=O)N1CCC(C)CC1 | 1 | 95 | x | 7 | 7 | -5
CN(C)[C@@H]1C(=O)C(C(N)=O)=C(O)[C@@]2(O)C(=O)C3=C(O)c4c(O)cccc4[C@@](C)(O)[C@H]3[C@H](O)[C@@H]12 | 57*! | 45*! | 17 | -2 | -17 | -12
COc1ccc(CN2C(=O)NC(=O)/C(=C\c3cc(OC)c(OC)c(OC)c3)C2=O)cc1 | 0 | 104 | 8 | u | 7 | -1
CN1C(=O)/C(=C/c2cccn2-c2ccc3ccccc3c2)C(=O)NC1=S | 0 | 79 | -3 | 5 | 9 | 1
CN(C)[C@@H]1C(=O)C(C(N)=O)=C(O)[C@@]2(O)C(=O)C3=C(O)c4c(O)cccc4[C@@](C)(O)C3C[C@@H]12 (stereo partly drawn) | 3 | 109 | x | -3 | -47 | -5
O=c1[nH]c(O)c(C=Nc2ccccc2[N+](=O)[O-])c(=O)[nH]1 | 58* | x | 0 | 9 | -16 | -5
COC(=O)C1=C(c2ccc(OCc3ccccc3)cc2)C[C@@H]2CC[C@H]1N2C | x | 102 | x | x | x | x
C1CCC(NC2CCCCC2)CC1 | 1 | 104 | x | 2 | 13 | 141*
CC1=NCCc2c1[nH]c1cc(O)ccc21 | 1 | 81 | x | -67 | -14 | 142*
COc1ccc(CN2C(=O)NC(=O)/C(=C\c3ccco3)C2=O)cc1 | 38 | 67* | -3 | 0 | 13 | 5
C[C@@H]1CN([C@@H](C)CO)C(=O)CCCn2cc(nn2)CO[C@H]1CN(C)C(=O)Oc1cccc2ccccc12 | x | 105 | x | x | x | x
COc1ccc(CN2C(=O)C(CC(=O)NCc3ccco3)CC(C(=O)N(C)C)=C2C)cc1 (stereo not drawn) | x | 106 | x | x | x | x
COc1ccc2c3c([nH]c2c1)C(C)=NCC3 | 11 | x | -2 | -13 | -155 | -20
Cc1cccc(NP(=O)(Oc2ccccc2F)Oc2ccccc2F)c1 | 0 | 97 | -2 | 20 | 40 | x
CCN(CC)c1ccc(N=Cc2c(O)n(Cc3ccccc3)c(=O)[nH]c2=O)cc1 | 0 | 123 | -3 | 7 | -7 | 6 | VLA-4 allo CP=-22
O=C1NC(=S)N(c2ccccc2)C(=O)/C1=C/c1ccco1 | 43* | 112 | x | 9 | 8 | 5
COC(=O)C1=C(c2ccc(OCc3ccccc3)c(F)c2)C[C@@H]2CC[C@H]1N2C | x | 110 | x | x | x | x

Source: PubChem BioAssay (several laboratories)
